Experimental data: PubChem BioAssay AID1159580 (chemical genetic matrix, 2015)
About 2,000 (36%) of roughly 5,500 compounds were called active. Not shown: some 18% with an inconclusive outcome. Cut-off read from the data, not from the text of the source: active = normalized growth mostly below about 0.91 (no sharp cut-off); inconclusive = no clear call, values can overlap the other calls; inactive = mostly above about 0.92. The list shows a part of the results.

Assay: chemical genetic growth profiling, strain panel (AID 1159580);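 note: tested at 20 µM; growth read once vehicle control cultures reached saturation at 30 °C; 1 = growth at the plate median or of vehicle wells; lower values mean less growth of the strain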
Conditions: S. cerevisiae deletion strains, growth OD

Measured: normalized growth

CN(C)c1ccc(C(=C2C=CC(=[N+](C)C)C=C2)c2ccc(N(C)C)cc2)cc1
active: locus YJR043C, strain POL32, active compounds read low 0.373 | locus YJR066W, strain TOR1, active compounds read low 0.0572 | locus YKL009W, strain mrt4, active compounds read low 0.538 | locus YKL068W, active compounds read low 0.431 | locus YKL085W, strain MDH1 (second series), active compounds read low 0.429 | locus YKL085W, strain MDH1, active compounds read low 0.429 | locus YKL160W, strain elf1, active compounds read low 0.44 | locus YKR001C, strain vps1, active compounds read low 0.514 | locus YKR026C, strain gcn3, active compounds read low 0.573 | locus YKR091W, strain srl3, active compounds read low 0.536 | locus YLL001W, strain dnm1, active compounds read low 0.605 | locus YLL026W, active compounds read low 0.536 | locus YLL041C, strain sdh2, active compounds read low 0.468 | locus YLR027C, strain aat2, active compounds read low 0.449 | locus YLR058C, strain SHM2, active compounds read low 0.364 | locus YLR102C, strain apc9, active compounds read low 0.449 | locus YLR113W, strain HOG1, active compounds read low 1.5 [resistant] | locus YLR221C, strain rsa3, active compounds read low 0.457 | locus YLR258W, strain gsy2, active compounds read low 0.527 | locus YLR262C, strain YPT6 (second series), active compounds read low 0.65 | locus YLR268W, strain sec22, active compounds read low 0.553 | locus YLR320W, strain mms22, active compounds read low 0.558 | locus YLR330W, strain CHS5, active compounds read low 0.355 | locus YLR342W, strain FKS1 (second series), active compounds read low 0.388 | locus YLR342W, strain FKS1, active compounds read low 0.499 | locus YLR370C, strain arc18, active compounds read low 0.564 | locus YLR371W, strain rom2, active compounds read low 0.489 | locus YLR384C, strain iki3, active compounds read low 0.486 | locus YLR418C, strain cdc73, active compounds read low 0.769 | locus YML016C, strain PPZ1, active compounds read low 0.345 | locus YML032C, strain rad52, active compounds read low 0.583 | locus YML120C, strain ndi1, active compounds read low 0.554 | locus YML124C, strain tub3, active compounds read low 0.48 | locus YMR058W, strain fet3, active compounds read low 0.59 | locus YMR078C, strain ctf18, active compounds read low 0.546 | locus YMR125W, strain sto1, active compounds read low 0.617 | locus YMR129W, active compounds read low 0.505 | locus YMR205C, strain PFK2, active compounds read low 0.688 | locus YMR223W, strain ubp8, active compounds read low 0.524 | locus YMR231W, strain pep5, active compounds read low 0.558 | locus YMR307W, strain GAS1, active compounds read low 0.562 | locus YNL067W, strain RPL9B, active compounds read low 0.315 | locus YNL071W, strain lat1, active compounds read low 0.573 | locus YNL183C, strain NPR1, active compounds read low -0.00369 | locus YNL209W, strain ssb2, active compounds read low 0.435 | locus YNL233W, strain BNI4, active compounds read low 0.338 | locus YNL248C, strain rpa49, active compounds read low 0.6 | locus YNL250W, strain rad50, active compounds read low 0.597 | locus YNL271C, strain bni1, active compounds read low 0.458 | locus YNL298W, strain CLA4, active compounds read low 0.511 | locus YNL307C, strain MCK1, active compounds read low 0.521 | locus YNL322C, strain KRE1 (second series), active compounds read low 0.626 | locus YNL322C, strain KRE1, active compounds read low 0.318 | locus YNR049C, strain mso1, active compounds read low 0.547 | locus YNR052C, strain pop2, active compounds read low 0.497 | locus YOL147C, strain pex11, active compounds read low 0.501 | locus YOR001W, strain rrp6, active compounds read low 0.55 | locus YOR061W, strain CKA2, active compounds read low 0.335 | locus YOR069W, strain VPS5, active compounds read low 0.33 | locus YOR070C, strain gyp1, active compounds read low 0.466 | locus YOR080W, strain dia2, active compounds read low 0.569 | locus YOR083W, strain WHI5, active compounds read low 0.547 | locus YOR106W, strain vam3, active compounds read low 0.505 | locus YOR136W, strain idh2, active compounds read low 0.549 | locus YOR144C, strain elg1, active compounds read low 0.483 | locus YOR184W, strain ser1, active compounds read low 0.604 | locus YOR231W, strain MKK1, active compounds read low 1.28 [resistant] | locus YOR265W, strain rbl2, active compounds read low 0.469 | locus YOR270C, strain vph1, active compounds read low 0.762 | locus YOR290C, strain snf2, active compounds read low 0.636 | locus YOR316C, strain cot1, active compounds read low 0.454 | locus YPL051W, strain arl3, active compounds read low 0.488 | locus YPL055C, strain LGE1, active compounds read low 0.408 | locus YPL078C, strain atp4, active compounds read low 0.643 | locus YPL106C, strain sse1, active compounds read low 0.77 | locus YPL240C, strain hsp82, active compounds read low 0.466 | locus YPL241C, strain CIN2, active compounds read low 0.316 | locus YPL256C, strain CLN2, active compounds read low 1.48 [resistant] | locus YPR119W, strain clb2, active compounds read low 0.472 | locus YPR141C, strain kar3, active compounds read low 0.559 | locus YPR163C, strain tif3, active compounds read low 0.517 | locus YPR167C, strain met16, active compounds read low 0.49 | strain wtn01, active compounds read low 0.535
inactive: locus YLR039C, strain RIC1, active compounds read low 0.713 | locus YLR262C, strain YPT6, active compounds read low 0.753 | locus YLR357W, strain rsc2, active compounds read low 1.04 | locus YOL012C, strain htz1 1.5
